From PubChem BioAssay (Tox21) come the findings set out here.

Records with an inconclusive call do not appear. Unmarked numbers belong to inactive results. Activity calls are given as the source filed them. Unless noted, calls follow the shape of the dose curve; as a rule, active = well fitted curve in the direction sought with a large enough effect in the repeat runs; inconclusive = weak or mixed curves; inactive = no such curve, though single readings can be large; an effect the other way counts as inactive or inconclusive.

A short description of experiment [1]: qHTS assay to identify small molecule agonists of the peroxisome proliferator-activated receptor delta (PPARd) signaling pathway - cell viability counter screen (AID 743211). Also: nearly all actives have a fitted effect of over 55% in size. The procedure, abridged:
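Counter screen for cytotoxicity run in parallel with the PPARd reporter screen. Beta-lactamase reporter HEK293H cells exposed to compounds 17 h; ATP-based CellTiter-Glo luminescence quantified viability.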
A general note: In qHTS, concentration-response curves come from the screen itself.

The nature of experiment [2]: qHTS assay to identify small molecule antagonists of the peroxisome proliferator-activated receptor delta (PPARd) signaling pathway - cell viability counter screen (AID 743213). Also: nearly all actives have a fitted effect of over 50% in size. The method in brief:
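Viability counter-screen, qHTS format: PPARd-bla HEK293H, L165041 300 nM final, 17 h compound exposure at 37 C, CellTiter-Glo luminescence after 30 min RT.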

Experiment [3] deals with Bile acid receptor (Homo sapiens) (UniProt Q96RI1). As to the kind of experiment: qHTS assay to identify small molecule antagonists of the farnesoid-X-receptor (FXR) signaling pathway (AID 743217; active = well fitted inhibition curve with a large enough effect in the signal ratio in the repeat runs, not every such curve was filed as active; the % refers to the signal ratio). The procedure, abridged: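 Read-out: beta-lactamase FRET fluorescence (LiveBLAzer B/G substrate, 2 h, room temperature) in GeneBLAzer FXR-UAS-bla HEK 293T cells. Compounds were co-dosed with 50 uM chenodeoxycholic acid (final) and incubated 16 h at 37 °C.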

A short description of experiment [4]: qHTS assay to identify small molecule agonists of the farnesoid-X-receptor (FXR) signaling pathway - cell viability counter screen (AID 743218). Also: nearly all actives have a fitted effect of over 45% in size. The method in brief:
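Luminescence from CellTiter-Glo, read after 30 min at RT, reports viability of GeneBLAzer FXR-UAS-bla HEK 293T cells treated 16 h with compounds in the wells used for the beta-lactamase reporter.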

Experiment [5] concerns the target Bile acid receptor (Homo sapiens) (UniProt Q96RI1). In words: qHTS assay to identify small molecule agonists of the farnesoid-X-receptor (FXR) signaling pathway (AID 743220; active = well fitted activation curve with a large enough effect in the signal ratio in the repeat runs, not every such curve was filed as active; the % refers to the signal ratio). The procedure, abridged:
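FXR-UAS-bla HEK 293T cells carrying a UAS-driven beta-lactamase reporter were plated for 5 h at 37C/5% CO2, then exposed to DMSO-dissolved Tox21 10K compounds for 16 h at 37C. A LiveBLAzer B/G FRET substrate was loaded for 2 h at room temperature before fluorescence reading.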

A short description of experiment [6]: qHTS assay to identify small molecule antagonists of the farnesoid-X-receptor (FXR) signaling pathway - cell viability counter screen (AID 743221; active = well fitted cell-killing curve with a large enough effect in the repeat runs, not every such curve was filed as active; also: nearly all actives have a fitted effect of over 50% in size). The procedure, abridged:
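Multiplexed counter screen: viability of FXR-bla HEK 293T cells under agonist stimulation by chenodeoxycholic acid (50 uM, final) and test compound for 16 h at 37 C, measured by CellTiter-Glo luminescence in the reporter wells.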

Experiment [7] has as its target Vitamin D3 receptor (Homo sapiens) (UniProt P11473). As to the kind of experiment: qHTS assay to identify small molecule agonists of the vitamin D receptor (VDR) signaling pathway (AID 743222; calls by dose curve). The method in brief: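 Beta-lactamase reporter readout (LiveBLAzer B/G FRET, 2 h RT) in VDR-bla cells after 16 h compound treatment at 37C, 5% CO2; cells pre-incubated 4 h before pin transfer of DMSO solutions.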

The target is the same in experiment [8]. In words: qHTS assay to identify small molecule antagonists of the vitamin D receptor (VDR) signaling pathway (AID 743223; active = well fitted inhibition curve with a large enough effect in the signal ratio in the repeat runs, not every such curve was filed as active; the % refers to the signal ratio). The procedure, abridged:
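Cells carrying a VDR-driven beta-lactamase reporter (VDR-bla) were co-treated with compound and 3 nM final 1alpha,25-dihydroxyvitamin D3 for 16 h at 37C; reporter activity was measured as FRET substrate fluorescence after 2 h at room temperature.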

Experiment [9] in a line: qHTS assay to identify small molecule agonists of the vitamin D receptor (VDR) signaling pathway - cell viability counter screen (AID 743224). Also: series mostly up to about 63 µM; nearly all actives have a fitted effect of over 50% in size. The procedure, abridged:
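Cytotoxicity counter screen: VDR-bla cells, 16 h compound exposure at 37C, 5% CO2; CellTiter-Glo luminescence, 30 min RT, same wells as bla read.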

Experiment [10] is described as follows: qHTS assay to identify small molecule antagonists of the vitamin D receptor (VDR) signaling pathway - cell viability counter screen (AID 743225). Also: nearly all actives have a fitted effect of over 50% in size. The method in brief: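 HEK293T VDR-bla; cpd + 1a,25-(OH)2D3 3 nM final, 16 h 37C/5% CO2; B/G FRET substrate 2 h RT; then CellTiter-Glo 30 min RT, luminescence.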
The nature of experiment [11]: qHTS assay to identify small molecule agonists of the NFkB signaling pathway - cell viability counter screen (AID 1159515; calls by dose curve; also: series mostly up to about 61 µM; nearly all actives have a fitted effect of over 55% in size). The method in brief: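 ME-180 NFkB-bla cells, 2,000/well; overnight attach; compound 5 hr, 37 C/5% CO2; LiveBLAzer substrate 1.5 hr RT; then CellTiter-Glo in same wells, 30 min RT, luminescence read.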
Experiment [12] can be described thus: qHTS assay to identify small molecule agonists of the endoplasmic reticulum stress response signaling pathway - cell viability counter screen (AID 1159517; calls by dose curve). The procedure, abridged: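 Steps: seed 1,500 ESRE-bla HeLa cells per well; incubate overnight at 37 C, 5% CO2; add compounds in DMSO for 5 hr; run FRET substrate 2 hr RT; add CellTiter-Glo, wait 30 min, read luminescence.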

In experiment [13] the target is Nuclear receptor ROR-gamma (Homo sapiens) (UniProt P51449). In words: qHTS assay to identify small molecule antagonists of the retinoid-related orphan receptor gamma (ROR-gamma) signaling pathway (AID 1159521; also: nearly all actives have a fitted effect of over 50% in size; also: potency is read from the fitted curve at half-maximal effect). The method in brief: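 Cells were plated, rested 4 h at 37 C, exposed to compounds for 2 h, then given 1 uM final doxycycline hyclate to induce RORγ expression. After 16 h, ONE-Glo luminescence from the ROR response element reporter was measured.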

A short description of experiment [14]: qHTS assay to identify small molecule agonists of the AP-1 signaling pathway - cell viability counter screen (AID 1159525; calls by dose curve; also: nearly all actives have a fitted effect of over 55% in size). The method in brief: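 Same-well cytotoxicity counter screen of the Tox21 10K library in ME-180 cells. The readout is ATP-dependent luminescence after 5 h compound treatment. Data are normalised to DMSO and tetra n-octyl ammonium bromide controls.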

Experiment [15] is described as follows: qHTS assay to identify small molecule agonists of the AP-1 signaling pathway (AID 1159526; calls by dose curve).
Experiment [16] deals with Retinoic acid receptor RXR-alpha (Homo sapiens) (UniProt P19793). In words: qHTS assay to identify small molecule agonists of the RXR signaling pathway (AID 1159527; calls by dose curve; also: nearly all actives have a fitted effect of over 35% in size). The procedure, abridged: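 Cells plated at 2,000/well, rested 5 hr at 37 C, pin-dosed with DMSO compound solutions, incubated 16 hr, then loaded with B/G FRET substrate for 2 hr at RT before dual-emission fluorescence reading.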

The target in experiment [17] is Peroxisome proliferator-activated receptor delta (Homo sapiens) (UniProt Q03181). As to the kind of experiment: qHTS assay to identify small molecule agonists of the peroxisome proliferator-activated receptor delta (PPARd) signaling pathway (AID 743212; calls by dose curve). The method in brief: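 Read-out: beta-lactamase FRET fluorescence after 2 h room-temperature incubation with LiveBLAzer B/G substrate. Cells were HEK293H carrying a UAS-bla reporter for PPARd, treated at 37 C with DMSO-dissolved compounds.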

Experiment [18] shares this target. As to the kind of experiment: qHTS assay to identify small molecule antagonists of the peroxisome proliferator-activated receptor delta (PPARd) signaling pathway (AID 743215; active = well fitted inhibition curve with a large enough effect in the signal ratio in the repeat runs, not every such curve was filed as active; the % refers to the signal ratio;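 also: cells stimulated with agonist L165041 at 300 nM final during compound exposure; series mostly up to about 62 µM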). The method in brief: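 HEK293H GeneBLAzer PPARd UAS-bla reporter cells; cpd + L165041 300 nM final, 17 h 37 C; LiveBLAzer B/G FRET substrate 2 h RT; fluorescence intensity read-out. Antagonist mode.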

A short description of experiment [19]: qHTS assay to identify small molecule antagonists of the retinoid-related orphan receptor gamma (ROR-gamma) signaling pathway - cell viability counter screen (AID 1159520). Also: nearly all actives have a fitted effect of over 50% in size. The method in brief:
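Tet-on ROR gamma CHO cells were given compounds for 2 hr, then doxycycline hyclate at 1 uM final, and incubated 16 hr at 37 C. Viability was measured as ATP content by CellTiter-Glo luminescence.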

Sequence of Vitamin D3 receptor (Homo sapiens) (P11473 whole entry, looked up): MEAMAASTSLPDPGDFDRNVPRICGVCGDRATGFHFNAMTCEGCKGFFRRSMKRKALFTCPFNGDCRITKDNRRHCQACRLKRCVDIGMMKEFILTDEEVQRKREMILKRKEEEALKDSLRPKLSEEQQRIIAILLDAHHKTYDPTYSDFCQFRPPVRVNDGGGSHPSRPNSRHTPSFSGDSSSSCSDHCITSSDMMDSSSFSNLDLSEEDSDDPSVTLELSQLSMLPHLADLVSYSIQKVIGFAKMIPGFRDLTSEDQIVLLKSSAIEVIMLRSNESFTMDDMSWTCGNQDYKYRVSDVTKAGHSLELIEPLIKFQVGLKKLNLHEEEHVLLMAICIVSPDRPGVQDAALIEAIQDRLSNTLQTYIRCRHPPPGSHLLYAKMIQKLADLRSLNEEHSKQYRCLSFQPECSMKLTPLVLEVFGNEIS
Sequence of Peroxisome proliferator-activated receptor delta (Homo sapiens) (Q03181 whole entry, looked up): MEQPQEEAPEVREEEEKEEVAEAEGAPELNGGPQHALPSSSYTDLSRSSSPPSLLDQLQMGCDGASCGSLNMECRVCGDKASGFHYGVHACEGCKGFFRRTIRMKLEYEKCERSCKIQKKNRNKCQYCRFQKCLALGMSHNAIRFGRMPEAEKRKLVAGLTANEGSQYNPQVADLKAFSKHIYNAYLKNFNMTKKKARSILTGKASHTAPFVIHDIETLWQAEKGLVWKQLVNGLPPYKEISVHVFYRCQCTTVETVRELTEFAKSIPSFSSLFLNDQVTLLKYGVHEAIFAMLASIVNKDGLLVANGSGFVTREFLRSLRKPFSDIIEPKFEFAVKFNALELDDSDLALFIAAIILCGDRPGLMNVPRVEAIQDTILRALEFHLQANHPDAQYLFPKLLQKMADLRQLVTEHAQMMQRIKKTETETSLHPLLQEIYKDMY
Sequence of Bile acid receptor (Homo sapiens) (Q96RI1 whole entry, looked up): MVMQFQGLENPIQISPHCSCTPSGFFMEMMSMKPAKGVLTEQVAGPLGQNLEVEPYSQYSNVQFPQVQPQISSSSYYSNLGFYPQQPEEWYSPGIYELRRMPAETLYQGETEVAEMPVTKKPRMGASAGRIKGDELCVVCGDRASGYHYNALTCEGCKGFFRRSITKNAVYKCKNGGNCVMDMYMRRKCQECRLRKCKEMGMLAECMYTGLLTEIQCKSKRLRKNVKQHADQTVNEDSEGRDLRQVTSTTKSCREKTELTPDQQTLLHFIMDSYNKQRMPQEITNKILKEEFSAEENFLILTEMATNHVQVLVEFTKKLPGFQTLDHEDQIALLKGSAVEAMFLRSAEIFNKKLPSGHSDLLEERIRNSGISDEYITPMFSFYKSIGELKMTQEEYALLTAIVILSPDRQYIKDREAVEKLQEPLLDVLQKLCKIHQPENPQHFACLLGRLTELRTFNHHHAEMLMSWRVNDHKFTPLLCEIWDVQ
Sequence of Retinoic acid receptor RXR-alpha (Homo sapiens) (P19793 whole entry, looked up): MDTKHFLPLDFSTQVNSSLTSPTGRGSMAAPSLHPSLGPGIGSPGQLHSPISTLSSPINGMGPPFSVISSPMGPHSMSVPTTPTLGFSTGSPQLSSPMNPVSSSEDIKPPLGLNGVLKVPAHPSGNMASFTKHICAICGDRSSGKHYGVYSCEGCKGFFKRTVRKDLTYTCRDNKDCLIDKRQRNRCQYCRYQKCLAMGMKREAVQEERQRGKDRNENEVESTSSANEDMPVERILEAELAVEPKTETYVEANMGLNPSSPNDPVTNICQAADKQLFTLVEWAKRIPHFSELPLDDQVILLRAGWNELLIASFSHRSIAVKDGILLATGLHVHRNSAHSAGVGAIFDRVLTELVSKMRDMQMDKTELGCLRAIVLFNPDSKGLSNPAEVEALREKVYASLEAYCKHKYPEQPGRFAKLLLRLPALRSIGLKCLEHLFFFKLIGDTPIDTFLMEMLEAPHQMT

`CCCCCCCCC(CO)CCCCCC` (stereo not given): the Potency entry in experiment [1], in [2], in experiment [4], in experiment [6], in experiment [8] and in experiment [9] was “inactive” throughout. Also, the Potency entry in experiment [10], in experiment [11], in experiment [13], in experiment [14], in [15] and in experiment [16] was “inactive” each time. Moreover, the call in [3], in experiment [5], in [7] and in [12] was inactive.
In the case of `NCCCN(CCO)CCO`, the Potency entry in experiment [1], in [2], in experiment [4], in experiment [6], in [8] and in experiment [9] was “inactive” each time. Further, the Potency result in [10], in experiment [11], in experiment [13] and in experiment [14] was “inactive” in each case. In addition, the result in [17], in experiment [7] and in experiment [12] was inactive.
For the compound `CC(=O)CC(=O)c1ccccc1`, the Potency result in experiment [1], in experiment [4], in experiment [6], in experiment [8], in [9] and in [10] was “inactive” each time. The Potency result in experiment [11], in experiment [19] and in [14] was “inactive” in each case. In addition, the call in experiment [17], in experiment [18], in experiment [7] and in experiment [12] was inactive. For the same compound, the Potency in [13] is 6.9 µM (active).
On to `CC(C)(C)C(=O)OCOP(=O)(COCCn1cnc2c(N)ncnc21)OCOC(=O)C(C)(C)C`, for which the Potency result in experiment [1], in [2], in experiment [4], in experiment [6], in experiment [9] and in experiment [10] was “inactive” each time. Also, the Potency result in experiment [11], in experiment [19], in [14] and in experiment [15] was “inactive” throughout. The compound was classed as inactive in experiment [12]. Also, the Potency in experiment [13] is 11.9 µM (active).
For `Cc1ccccn1`, the Potency result in experiment [1], in [2], in experiment [4], in experiment [6], in experiment [8] and in [9] was “inactive” in each case. In addition, the Potency result in experiment [10], in experiment [11], in experiment [19], in experiment [13], in experiment [14] and in experiment [15] was “inactive” throughout. In addition, the result in experiment [5], in [7] and in experiment [12] was inactive.
